The values below come from ChEMBL document CHEMBL3988442, “University of Dundee, Small-Polar-MMV Screening Library” (2021).

Common to all, as to set-up: scale not given: direction of the effect not stated beside the values
Assay [1] deals with Protein translocase subunit SecA (Escherichia coli (strain K12)) (UniProt P10408). The assay is described as follows: Assay to Identify E. coli SecA ATPase Inhibitors. The assay is classed as functional. The settings on record: 30 µM.
For assay [2], the target named is T1, Ubiquitin-activating enzyme e1, putative (Leishmania donovani (strain BPK282A1)) (UniProt E9BSI1).
T1 sequence (whole entry): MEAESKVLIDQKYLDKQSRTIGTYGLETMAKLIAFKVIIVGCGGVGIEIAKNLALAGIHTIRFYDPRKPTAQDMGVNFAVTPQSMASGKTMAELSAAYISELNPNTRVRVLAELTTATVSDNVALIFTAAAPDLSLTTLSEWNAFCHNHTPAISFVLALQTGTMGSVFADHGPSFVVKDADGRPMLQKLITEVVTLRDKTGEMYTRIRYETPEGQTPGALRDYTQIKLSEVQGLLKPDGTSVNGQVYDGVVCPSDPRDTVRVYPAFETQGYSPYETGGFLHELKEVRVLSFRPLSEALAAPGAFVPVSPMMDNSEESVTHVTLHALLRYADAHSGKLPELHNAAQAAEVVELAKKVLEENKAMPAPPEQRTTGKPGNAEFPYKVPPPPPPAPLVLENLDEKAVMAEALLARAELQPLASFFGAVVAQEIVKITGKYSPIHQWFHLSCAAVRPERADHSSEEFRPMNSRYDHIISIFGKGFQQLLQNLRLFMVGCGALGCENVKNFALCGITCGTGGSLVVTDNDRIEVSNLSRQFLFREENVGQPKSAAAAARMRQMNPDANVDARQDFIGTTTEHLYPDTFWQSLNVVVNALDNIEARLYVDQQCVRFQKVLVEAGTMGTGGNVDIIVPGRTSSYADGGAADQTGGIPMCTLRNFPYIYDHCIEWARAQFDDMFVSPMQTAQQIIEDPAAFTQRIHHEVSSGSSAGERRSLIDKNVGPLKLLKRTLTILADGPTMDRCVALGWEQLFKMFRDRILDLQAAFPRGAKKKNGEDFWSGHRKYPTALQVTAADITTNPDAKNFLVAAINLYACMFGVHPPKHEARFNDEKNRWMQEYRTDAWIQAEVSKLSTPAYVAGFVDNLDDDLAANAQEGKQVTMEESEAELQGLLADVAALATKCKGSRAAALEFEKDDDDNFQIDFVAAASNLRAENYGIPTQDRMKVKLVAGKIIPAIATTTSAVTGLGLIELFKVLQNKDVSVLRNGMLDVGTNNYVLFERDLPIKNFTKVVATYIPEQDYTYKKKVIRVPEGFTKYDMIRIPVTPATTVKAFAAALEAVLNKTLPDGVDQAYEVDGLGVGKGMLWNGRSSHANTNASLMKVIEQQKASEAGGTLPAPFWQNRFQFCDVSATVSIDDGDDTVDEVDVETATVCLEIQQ
In words: Leishmania donovani Ubiquitin Activating Enzyme (LdE1). The note with it: 30 µM. The assay is classed as functional.

Assay [3] has as its target AMP-activated protein kinase, AMPK (Homo sapiens) (UniProt P54646+O43741+P54619+Q9UGJ0+Q9Y478+Q13131+Q9UGI9). In words: AMP-dependent Kinase enzyme assay. An in vitro enzyme assay that detects ADP turnover that is directly proportional to AMPK activity. This uses naive AMPK that is activated during the assay with MK-8722. The format is functional. The settings on record: 30 µM.

In assay [4] the target is Sialic acid-binding Ig-like lectin 9 (Homo sapiens) (UniProt Q9Y336). In words: Hs-Siglec9 ALPHAscreen SOP 20170721. The settings on record: 10 µM.
The test system of the next assay is Trypanosoma cruzi. The assay is described as follows: Trypanosoma cruzi phosphomannomutase and mannose-1-phosphate guanylyltransferase assay. The assay is classed as functional. The note with it: 10 µM.
Assay [5] concerns the target T2, Arginase-2, mitochondrial (Homo sapiens) (UniProt P78540).
T2 sequence (whole entry): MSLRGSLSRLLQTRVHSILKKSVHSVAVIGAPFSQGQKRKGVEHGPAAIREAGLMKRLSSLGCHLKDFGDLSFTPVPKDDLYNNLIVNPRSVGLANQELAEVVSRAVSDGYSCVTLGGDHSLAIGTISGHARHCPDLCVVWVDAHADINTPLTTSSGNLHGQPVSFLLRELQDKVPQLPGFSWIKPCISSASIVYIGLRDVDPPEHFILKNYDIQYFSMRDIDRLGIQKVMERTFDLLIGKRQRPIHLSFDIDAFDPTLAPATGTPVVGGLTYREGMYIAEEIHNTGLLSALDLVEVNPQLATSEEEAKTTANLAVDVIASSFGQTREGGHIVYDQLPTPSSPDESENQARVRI
The assay is described as follows: in vitro enzyme assay to detect the production of urea directly proportional to the activity of Arginase II. Further: in the data most compounds retested in dose-response had high values. The assay is classed as functional. The note with it: 33.3 µM.

Assay [6] addresses T3, Proteasome subunit beta (Trypanosoma cruzi) (UniProt O96673).
T3 sequence (whole entry): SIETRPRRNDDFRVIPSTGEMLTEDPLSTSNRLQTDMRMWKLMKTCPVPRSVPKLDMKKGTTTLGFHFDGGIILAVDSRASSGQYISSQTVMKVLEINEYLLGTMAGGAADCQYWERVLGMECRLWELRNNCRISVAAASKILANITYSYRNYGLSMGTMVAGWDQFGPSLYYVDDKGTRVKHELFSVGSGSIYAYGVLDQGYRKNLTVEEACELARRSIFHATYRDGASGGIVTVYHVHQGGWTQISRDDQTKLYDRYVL
The assay is described as follows: Trypanosoma cruzi proteasome chymotrypsin-like activity (TcProtChymo) assay. Further: in the data most compounds retested in dose-response had high values. The format is functional. The note with it: 9.37 µM.

The species named for the next assay is Homo sapiens. The assay is described as follows: To identify inhibition of the IFN signalling (Jak-Stat) pathway via expression of an eGFP reporter gene under the control of an IFN-stimulated response element (ISRE) containing MxA promoter. The format is functional. The settings on record: 30 µM.
The target in assay [7] is T4, Tyrosyl-tRNA synthetase, putative (Trypanosoma cruzi (strain CL Brener)) (UniProt Q4DSP6).
T4 sequence (whole entry): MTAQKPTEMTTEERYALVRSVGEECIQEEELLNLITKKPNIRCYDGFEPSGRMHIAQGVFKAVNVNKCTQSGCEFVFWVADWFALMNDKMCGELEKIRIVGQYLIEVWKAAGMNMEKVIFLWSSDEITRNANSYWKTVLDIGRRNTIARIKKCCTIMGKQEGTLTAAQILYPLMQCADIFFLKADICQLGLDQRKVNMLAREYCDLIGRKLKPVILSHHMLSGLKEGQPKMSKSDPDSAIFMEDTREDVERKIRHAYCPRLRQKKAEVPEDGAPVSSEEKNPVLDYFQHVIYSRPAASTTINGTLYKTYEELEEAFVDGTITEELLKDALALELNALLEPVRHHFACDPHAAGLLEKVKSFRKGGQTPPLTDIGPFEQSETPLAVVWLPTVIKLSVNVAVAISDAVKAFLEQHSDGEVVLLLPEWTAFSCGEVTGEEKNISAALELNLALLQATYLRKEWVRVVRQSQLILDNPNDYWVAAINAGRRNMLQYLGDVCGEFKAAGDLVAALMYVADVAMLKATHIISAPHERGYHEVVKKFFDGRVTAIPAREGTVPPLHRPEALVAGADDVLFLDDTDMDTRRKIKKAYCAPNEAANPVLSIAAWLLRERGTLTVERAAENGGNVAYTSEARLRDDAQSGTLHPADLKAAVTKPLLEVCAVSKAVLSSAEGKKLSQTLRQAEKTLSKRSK
The assay is described as follows: Trypanosoma cruzi tyrosyl tRNA synthetase (TcYRS) _High Tyrosine SOP. Further: in the data most compounds retested in dose-response had high values. The assay is classed as functional. The note with it: 30 µM.

Assay [8] has as its target T4, Tyrosyl-tRNA synthetase, putative (Trypanosoma cruzi (strain CL Brener)). In words: Trypanosoma cruzi tyrosyl tRNA synthetase (TcYRS) SOP. The settings on record: 30 µM. The format is functional.
For assay [9], the target named is Chromo domain-containing protein 1 (Saccharomyces cerevisiae (strain ATCC 204508 / S288c) (Baker's yeast)) (UniProt P32657). The assay is described as follows: ScCHD-1 Enzyme Inhibition Assay. Further: in the data most compounds retested in dose-response had high values. The format is functional. The note with it: 30 µM.

The structures appear in SMILES notation. For some of these results: Entries with a potency or affinity are not part of this list.

Protein translocase subunit SecA (Escherichia coli (strain K12)), sequence (P10408 whole entry): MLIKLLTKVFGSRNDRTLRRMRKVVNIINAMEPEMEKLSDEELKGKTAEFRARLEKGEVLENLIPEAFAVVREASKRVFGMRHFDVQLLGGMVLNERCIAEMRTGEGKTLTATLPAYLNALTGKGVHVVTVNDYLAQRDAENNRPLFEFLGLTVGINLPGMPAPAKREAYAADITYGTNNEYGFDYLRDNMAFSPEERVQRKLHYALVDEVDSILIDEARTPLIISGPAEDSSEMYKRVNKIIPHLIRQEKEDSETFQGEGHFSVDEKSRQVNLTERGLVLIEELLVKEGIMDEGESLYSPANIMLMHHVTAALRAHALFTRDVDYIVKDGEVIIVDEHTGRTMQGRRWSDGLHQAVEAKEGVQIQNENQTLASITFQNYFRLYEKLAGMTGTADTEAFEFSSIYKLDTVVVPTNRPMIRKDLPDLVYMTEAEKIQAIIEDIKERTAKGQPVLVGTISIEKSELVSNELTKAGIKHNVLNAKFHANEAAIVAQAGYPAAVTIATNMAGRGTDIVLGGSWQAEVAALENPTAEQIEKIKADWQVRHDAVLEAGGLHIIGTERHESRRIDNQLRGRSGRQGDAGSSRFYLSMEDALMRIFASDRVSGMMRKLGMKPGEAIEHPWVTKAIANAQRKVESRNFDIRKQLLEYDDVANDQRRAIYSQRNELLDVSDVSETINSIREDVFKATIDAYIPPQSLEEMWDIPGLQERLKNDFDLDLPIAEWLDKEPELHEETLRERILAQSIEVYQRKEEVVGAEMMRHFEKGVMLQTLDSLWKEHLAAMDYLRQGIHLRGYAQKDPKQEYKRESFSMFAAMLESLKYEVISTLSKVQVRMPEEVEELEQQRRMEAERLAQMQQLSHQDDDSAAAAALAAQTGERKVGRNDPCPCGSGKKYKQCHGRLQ
Sialic acid-binding Ig-like lectin 9 (Homo sapiens), sequence (Q9Y336 whole entry): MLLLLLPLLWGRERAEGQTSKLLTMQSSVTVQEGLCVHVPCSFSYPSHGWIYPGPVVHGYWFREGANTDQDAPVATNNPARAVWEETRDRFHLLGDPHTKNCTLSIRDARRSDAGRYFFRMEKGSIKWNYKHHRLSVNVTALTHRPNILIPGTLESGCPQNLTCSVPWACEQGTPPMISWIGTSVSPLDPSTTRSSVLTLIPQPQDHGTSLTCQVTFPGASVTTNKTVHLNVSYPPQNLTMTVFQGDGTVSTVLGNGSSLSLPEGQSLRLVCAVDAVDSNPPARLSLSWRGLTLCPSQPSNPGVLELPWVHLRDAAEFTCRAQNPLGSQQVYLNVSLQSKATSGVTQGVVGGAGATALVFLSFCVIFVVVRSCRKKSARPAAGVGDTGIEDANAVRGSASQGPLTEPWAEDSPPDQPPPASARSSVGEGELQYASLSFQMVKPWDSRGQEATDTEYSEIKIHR
Chromo domain-containing protein 1 (Saccharomyces cerevisiae (strain ATCC 204508 / S288c) (Baker's yeast)), sequence (P32657 whole entry, the tested form may be a part): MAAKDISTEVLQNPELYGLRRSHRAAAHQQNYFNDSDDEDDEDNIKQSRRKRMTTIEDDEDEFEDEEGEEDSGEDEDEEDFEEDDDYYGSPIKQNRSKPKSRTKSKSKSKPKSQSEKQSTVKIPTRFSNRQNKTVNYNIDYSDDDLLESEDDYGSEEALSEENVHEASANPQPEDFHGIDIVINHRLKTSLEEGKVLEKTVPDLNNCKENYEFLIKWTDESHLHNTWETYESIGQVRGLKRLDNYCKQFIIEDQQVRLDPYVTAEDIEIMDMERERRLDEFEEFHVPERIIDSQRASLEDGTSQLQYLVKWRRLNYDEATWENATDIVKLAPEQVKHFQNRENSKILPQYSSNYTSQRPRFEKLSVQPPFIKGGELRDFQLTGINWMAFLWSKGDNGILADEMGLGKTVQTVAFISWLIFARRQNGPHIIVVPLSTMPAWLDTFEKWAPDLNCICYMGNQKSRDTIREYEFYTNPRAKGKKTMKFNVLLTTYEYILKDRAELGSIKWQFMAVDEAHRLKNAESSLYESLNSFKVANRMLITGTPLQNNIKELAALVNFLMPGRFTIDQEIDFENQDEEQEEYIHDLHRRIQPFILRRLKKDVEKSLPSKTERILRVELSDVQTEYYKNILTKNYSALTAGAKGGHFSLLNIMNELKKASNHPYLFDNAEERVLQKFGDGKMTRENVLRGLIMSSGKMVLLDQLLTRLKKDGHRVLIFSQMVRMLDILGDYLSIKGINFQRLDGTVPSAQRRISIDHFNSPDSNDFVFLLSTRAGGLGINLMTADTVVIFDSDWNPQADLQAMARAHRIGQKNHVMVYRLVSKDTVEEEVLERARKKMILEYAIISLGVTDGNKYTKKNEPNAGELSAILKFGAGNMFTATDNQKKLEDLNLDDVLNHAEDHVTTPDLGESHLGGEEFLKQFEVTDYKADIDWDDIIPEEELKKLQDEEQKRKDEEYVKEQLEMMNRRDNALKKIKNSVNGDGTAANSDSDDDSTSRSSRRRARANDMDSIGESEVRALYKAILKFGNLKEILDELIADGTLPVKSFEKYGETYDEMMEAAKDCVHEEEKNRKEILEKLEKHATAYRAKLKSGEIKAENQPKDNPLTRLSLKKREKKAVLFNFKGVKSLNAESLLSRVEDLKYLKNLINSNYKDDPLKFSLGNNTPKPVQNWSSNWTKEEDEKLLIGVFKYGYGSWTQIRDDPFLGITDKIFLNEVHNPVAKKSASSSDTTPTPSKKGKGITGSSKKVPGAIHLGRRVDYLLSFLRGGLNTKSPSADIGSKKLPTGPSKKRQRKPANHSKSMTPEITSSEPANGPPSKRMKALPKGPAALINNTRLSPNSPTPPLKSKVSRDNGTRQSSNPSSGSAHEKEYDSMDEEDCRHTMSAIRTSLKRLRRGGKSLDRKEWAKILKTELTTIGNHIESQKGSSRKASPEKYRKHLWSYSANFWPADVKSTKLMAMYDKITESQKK

For `CN(C(=O)Cn1nc(-c2cccs2)ccc1=O)C1CCS(=O)(=O)C1` (stereo not drawn), the Percent Effect in [1] is -7.27%; in [2], 0%; in [3], -37.7%; in [4], -0.941%; in the assay on Trypanosoma cruzi, -7.3%; in assay [5], 1.18%. For the same molecule, the Percent Effect in assay [6] is 14.9%; in the assay filed under Homo sapiens it was 19.4%; in assay [7], -5.32%; in assay [8] it was -10.4%; in assay [9], -7.9%.
As for `COc1ccc(OC)c(CN2CCCCCC2c2cccs2)c1` (stereo not drawn), the Percent Effect was -4.16% in assay [1]; -7.79% in [2]; -2.05% in assay [3]; -14.1% in assay [4]; 7.59% in the assay with Trypanosoma cruzi; 3.23% in assay [5]. In addition, the Percent Effect in assay [6] was 9.05%; in the assay filed under Homo sapiens it was 8.15%; in [7], -5.29%; in assay [8], -32%; in assay [9], -9.84%.
For `COCCOc1ccccc1C(=O)N1CCCCC1c1nccs1` (stereo not drawn), the Percent Effect was -5.08% in assay [1]; 5.41% in [2]; -31.5% in [3]; 16.3% in assay [4]; 7.45% in the assay on Trypanosoma cruzi; -2.81% in [5]. In addition, the Percent Effect in assay [6] is 2.52%; in the assay filed under Homo sapiens, -0.874%; in assay [7], 4.43%; in assay [8], 11.1%; in assay [9] it was -14.3%.
In the case of `CCn1cnnc1CNC(=O)c1ccc(Cl)cc1F`, the Percent Effect is -2.15% in assay [1]; 16.5% in [2]; -1.73% in [3]; 3.58% in assay [4]; 0.103% in the assay with Trypanosoma cruzi; -6.24% in assay [5]. Besides, the Percent Effect in assay [6] was 16.6%; in the assay filed under Homo sapiens, 5.91%; in [7], 9.38%; in assay [8], 17.7%; in [9] it was -13.8%.
With `COc1ccccc1OCC(=O)NS(=O)(=O)c1ccccc1F`, the Percent Effect in assay [1] is -3.52%; in [2], 13.5%; in assay [3] it was -3.34%; in assay [4], 25.9%; with Trypanosoma cruzi, 4.44%; in assay [5], -0.952%. Also, the Percent Effect in [6] is 11.9%; in the assay listed under Homo sapiens it was 6.7%; in [7], 2.65%; in [8], 9.76%; in assay [9] it was -10.8%.
As to `Cc1cn2c(n1)CCC(NC(=O)CCn1ccnn1)C2` (stereo not drawn), the Percent Effect was -3.55% in assay [1]; 5.26% in assay [2]; -3.01% in assay [3]; -3.07% in [4]; -3.08% in the assay with Trypanosoma cruzi; 3.24% in assay [5]. In addition, the Percent Effect in assay [6] was 5.33%; in the assay listed under Homo sapiens, -2.68%; in [7], 2.46%; in [8], 6.17%; in assay [9] it was 3%.
As for `c1csc(-c2noc(CCCN3CCCC3Cn3cccn3)n2)c1` (stereo not drawn), the Percent Effect was -4.94% in assay [1]; -13.5% in [2]; -5.55% in [3]; 4.78% in [4]; 0.849% with Trypanosoma cruzi; -6.41% in assay [5]. The Percent Effect in [6] is -1.98%; in the assay filed under Homo sapiens it was 0.955%; in [7], 4.43%; in [8], 1.24%; in assay [9], -1.71%.
As for `CCOCCOc1ccccc1C(=O)N1CCCC(c2ncc[nH]2)C1` (stereo not drawn), the Percent Effect is -3.41% in [1]; 8.22% in assay [2]; 11.4% in assay [3]; 0.341% in [4]; 0.979% with Trypanosoma cruzi; 3.64% in assay [5]. Further, the Percent Effect in assay [6] is 23.2%; in the assay listed under Homo sapiens, 6.64%; in assay [7], 8.6%; in assay [8], 17.5%; in assay [9], -11.5%.
